An excerpt weighted towards active compounds, which were near 3.5% of everything screened.
Rv3671c protease: Rv3671c serine protease inhibitors, primary screen, biochemical, fluorescence polarization, M. tuberculosis H37Rv; actives 0.048% (n = 320,000); P9WHR9; inhibition, % at 5.96 µM; in the data active = inhibition above about 38%;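 note: extracellular domain of Rv3671c used as enzyme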
UGM FP inh: M. tuberculosis UGM enzyme inhibitors, primary screen, biochemical, fluorescence polarization, single point; UDP-galactopyranose mutase (Mycobacterium tuberculosis (strain ATCC 25618 / H37Rv)), …; purified UGM, fluorescence polarization probe displacement; inhibition, % at 10 µM; actives 0.06% (n = 320,000); in the data active = inhibition above about 10%, passing the limit was not always enough
Target sequence (P9WIQ1 whole entry, looked up): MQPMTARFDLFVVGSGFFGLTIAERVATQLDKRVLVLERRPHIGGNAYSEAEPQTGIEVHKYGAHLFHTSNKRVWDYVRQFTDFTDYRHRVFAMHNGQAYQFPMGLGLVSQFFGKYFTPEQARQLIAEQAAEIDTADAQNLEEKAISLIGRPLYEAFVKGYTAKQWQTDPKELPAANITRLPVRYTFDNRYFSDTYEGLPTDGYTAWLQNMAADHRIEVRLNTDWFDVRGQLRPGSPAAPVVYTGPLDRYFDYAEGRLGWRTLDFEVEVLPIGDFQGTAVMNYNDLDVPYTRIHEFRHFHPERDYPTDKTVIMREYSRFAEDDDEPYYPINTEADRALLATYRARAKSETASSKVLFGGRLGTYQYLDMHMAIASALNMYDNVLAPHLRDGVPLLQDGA
FBA Mtb inh: Mtb FBA enzyme inhibitors, primary screen, biochemical, fluorescence, strain H37Rv. Fructose-bisphosphate aldolase (Mycobacterium tuberculosis (strain ATCC 25618 / H37Rv)), …. purified M. tuberculosis FBA, fluorescence read-out. inhibition, % at 1 µM. actives 2.3% (n = 360,000); in the data active = inhibition above about 27%
Mtb hypoxia inh: PubChem AID 1159583 | M. tuberculosis hypoxia-regulated fluorescent reporter, fluorescence | fluorescence inhibition, % (no concentration beside the values) | actives 0.1% (n = 300,000); in the data active = fluorescence inhibition mostly above about 23%, no sharp cut-off; inactive = mostly below about 17%
FadD28 FP inh: inhibitors of FadD28 bisubstrate probe binding, primary screen, biochemical, fluorescence polarization, single point | Mycobacterium tuberculosis FadD28 fatty-acid-AMP ligase | inhibition, % at 12.5 µM | actives 0.22% (n = 360,000) | AID 588549, 2011; in the data active = inhibition above about 8.5%, passing the limit was not always enough
GDH-TPI inh: GDH-TPI coupling enzyme inhibitors, primary screen, artefact control for M. tuberculosis FBA inhibitor project, biochemical, absorbance, full deck. GDH-TPI coupled enzyme counterscreen, NADH absorbance. inhibition, % at 4.8 µM. actives 1.2% (n = 360,000); in the data active = inhibition above about 30%
Numbers stand for hits.

What do the screens show for `CCOC(=O)Cc1cc(=O)n2[nH]c(-c3ccccc3)cc2n1`?
Rv3671c protease: inactive; UGM FP inh: inactive; FBA Mtb inh: inactive; Mtb hypoxia inh: inactive; FadD28 FP inh: inactive; GDH-TPI inh: inactive

Results for O=C(N=c1ccn(-c2nc3ccccc3nc2NS(=O)(=O)c2ccc(Cl)cc2)cc1)c1cccs1 ?
Rv3671c protease: inactive; UGM FP inh: 17; FBA Mtb inh: inactive; Mtb hypoxia inh: inactive; FadD28 FP inh: inactive; GDH-TPI inh: inactive

Results for CCc1cc(=O)oc2c(CNCc3c(F)cccc3Cl)c(O)ccc12 ?
Rv3671c protease: inactive; UGM FP inh: inactive; FBA Mtb inh: active; Mtb hypoxia inh: inactive; FadD28 FP inh: inactive; GDH-TPI inh: inactive

What do the screens show for `CNC(=S)NN=Cc1cc(C)n(-c2ccc(Cl)c(Cl)c2)c1C`?
Mtb hypoxia inh: inactive

Results for COc1ccc2c(c1)OCC1C2N2C(=O)C(C)NC(=O)[C@@]2(C)C1c1ccccc1 (some centres not stated) ?
Mtb hypoxia inh: inactive

What do the screens show for `N#C/C(=C\N1CCN(Cc2ccc3c(c2)OCO3)CC1)c1nc2ccccc2s1`?
Rv3671c protease: inactive; UGM FP inh: inactive; FBA Mtb inh: inactive; Mtb hypoxia inh: inactive; FadD28 FP inh: inactive; GDH-TPI inh: inactive

How did CCCCn1c(-c2ccc(Cl)c(Cl)c2)nc2cc3[nH]c(=O)c(C(C)C)nc3cc21 do in these assays?
Rv3671c protease: inactive; UGM FP inh: inactive; FBA Mtb inh: inactive; Mtb hypoxia inh: inactive; FadD28 FP inh: inactive; GDH-TPI inh: inactive

How did COC(=O)c1[nH]c2cc(OC)c(OC)cc2c1NC(=O)c1cccc(OC)c1 do in these assays?
Rv3671c protease: inactive; UGM FP inh: inactive; FBA Mtb inh: inactive; FadD28 FP inh: inactive; GDH-TPI inh: 32

How did CCOP(=O)(Nc1cccc2oc(=O)c3ccccc3c12)OCC do in these assays?
FBA Mtb inh: 116; FadD28 FP inh: inactive; GDH-TPI inh: inactive

What do the screens show for `O=c1[nH]c(/C=C\c2cccc(O)c2)nc(O)c1[N+](=O)[O-]`?
Rv3671c protease: inactive; UGM FP inh: inactive; FBA Mtb inh: inactive; Mtb hypoxia inh: inactive; FadD28 FP inh: inactive; GDH-TPI inh: 35

How did O=C(NNC(=O)c1cccs1)c1ccc([N+](=O)[O-])cc1 do in these assays?
Rv3671c protease: inactive; UGM FP inh: inactive; Mtb hypoxia inh: inactive

What do the screens show for `Cc1cc(C)nc(N/N=C/C2=C(N3CCOCC3)C(=C/c3ccccc3)/CC2)n1`?
Rv3671c protease: inactive; UGM FP inh: inactive; FBA Mtb inh: inactive; FadD28 FP inh: inactive; GDH-TPI inh: 32

How did COc1cc(C=NNc2cc(C)nc(NS(=O)(=O)c3ccccc3)n2)ccc1O do in these assays?
Mtb hypoxia inh: inactive

Results for Cc1ccccc1CN1CC2CC(c3cnc(N4CCOCC4)s3)N3CCC[C@@]23C1=O (some centres not stated) ?
Mtb hypoxia inh: inactive

What do the screens show for `CCCOc1ccc(-c2nc(C#N)c(NCC3CCCO3)o2)cc1` (configuration not stated)?
Rv3671c protease: inactive; UGM FP inh: inactive; FBA Mtb inh: 121; Mtb hypoxia inh: inactive; FadD28 FP inh: inactive; GDH-TPI inh: inactive

What do the screens show for `O=C1CCCC/C1=C\Nc1ccccc1C(=O)O`?
Rv3671c protease: inactive; UGM FP inh: inactive; FBA Mtb inh: inactive; Mtb hypoxia inh: inactive; FadD28 FP inh: inactive; GDH-TPI inh: inactive

What do the screens show for `CC1=CC=CN2C1=NC(=O)CC2(C)C(=O)N(CC(=O)NC1CCCC1)Cc1ccccc1` (configuration not stated)?
Rv3671c protease: inactive; UGM FP inh: inactive; FBA Mtb inh: 152; Mtb hypoxia inh: inactive; FadD28 FP inh: inactive; GDH-TPI inh: inactive

How did CCOc1ccc(C(=O)NCc2ccccn2)cc1 do in these assays?
Rv3671c protease: inactive; UGM FP inh: inactive; FBA Mtb inh: inactive; Mtb hypoxia inh: inactive; FadD28 FP inh: inactive; GDH-TPI inh: inactive

What do the screens show for `Cc1ccc(S(=O)(=O)Nc2nc3c(s2)C(=O)CC(C)(C)C3)cc1`?
Rv3671c protease: inactive; UGM FP inh: inactive; FBA Mtb inh: inactive; Mtb hypoxia inh: inactive; FadD28 FP inh: inactive; GDH-TPI inh: inactive

What do the screens show for `COc1cc2c(c(OC)c1OC)C(=O)C(=Cc1ccccc1)O2`?
FBA Mtb inh: inactive; Mtb hypoxia inh: inactive; FadD28 FP inh: inactive; GDH-TPI inh: 36

How did COC(=O)NN=Cc1ccc(-c2ccccc2Cl)o1 do in these assays?
Mtb hypoxia inh: inactive

What do the screens show for `O=C(N/N=C/c1ccc2c(c1)OCO2)c1ccc2c(c1)OCO2`?
Rv3671c protease: inactive; UGM FP inh: inactive; FBA Mtb inh: inactive; FadD28 FP inh: inactive; GDH-TPI inh: inactive

How did Nc1nc(SCC(=O)N2N=C3/C(=C/c4ccco4)CCCC3C2c2ccco2)n[nH]1 (configuration not stated) do in these assays?
Rv3671c protease: inactive; UGM FP inh: inactive; FBA Mtb inh: inactive; FadD28 FP inh: inactive; GDH-TPI inh: 34.8

Assay outcomes (PubChem)
